Source: PubChem BioAssay (NCI)
Compounds without any hit were thinned out: in the full panel of roughly 83,000, 20% have a hit.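 48-hour exposure, single concentration, 96-well plates; percent growth endpoint where 0 means no net growth. Active: below 10.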 Values without a mark were called inactive. Active and inactive are the calls of the source.

Assays:
Assay in all cases: NCI-60 one-dose screen, 48 h (100 = growth as untreated, 0 = no growth, -100 = all killed)
Settings in all cases: 10 µM unless noted
[1] = test system: SR leukemia
[2] = test system: RPMI-8226 leukemia
[3] = test system: OVCAR-8 ovarian
[4] = test system: OVCAR-5 ovarian
[5] = test system: OVCAR-4 ovarian
[6] = test system: SK-OV-3 ovarian
[7] = test system: IGROV1 ovarian
[8] = test system: OVCAR-3 ovarian
[9] = test system: HS 578T breast
[10] = test system: NCI/ADR-RES ovarian
[11] = test system: BT-549 breast
[12] = test system: MDA-MB-435 melanoma
[13] = test system: SW-620 colon
[14] = test system: MCF7 breast
[15] = test system: HCT-116 colon
[16] = test system: HCC-2998 colon
[17] = test system: KM12 colon
[18] = test system: T-47D breast

Row | SMILES | growth [1] | growth [2] | growth [3] | growth [4] | growth [5] | growth [6] | growth [7] | growth [8] | growth [9] | growth [10] | growth [11] | growth [12] | growth [13] | growth [14] | growth [15] | growth [16] | growth [17] | growth [18]
1 | O=C(c1cccc(N2CCOCC2)n1)c1c[nH]c2ccccc12 | 95.7% | 96.6% | 89.9% | 105% | 82.3% | 164% | 70% | 91% | 89.2% | 97.2% | 117% | 99.7% | 94.1% | 66% | 97.7% | 113% | 90.5% | –
2 | COc1ccc(/C=N/Nc2c3ccccc3nc3ccccc23)cc1 | 95.6% | 83.8% | 97% | 111% | 81.7% | 90.8% | 88.2% | 91.7% | 93.1% | 102% | 92.2% | 97% | 97.7% | 81.9% | 97.4% | 105% | 91.4% | –
3 | CNC(=O)Nc1ccc(-c2ccc3ncnc(Nc4cccc(Cl)c4)c3c2)cc1 | 27.6% | 55.1% | 54.6% | 55.1% | 69.7% | 19.3% | 12.3% | 39.6% | 46.5% | 57.6% | 50.9% | 64% | 93.9% | 22.6% | 65.9% | 74% | 61.3% | –
4 | O=C(NCCN1CCOCC1)OCc1ccc2c(Cl)cc(Cl)c(O)c2n1 | 68.4% | 56.2% | 49.2% | 106% | 49.4% | 91.8% | 57.8% | 62.1% | 83.1% | 5.25% (active) | 83% | 65.8% | 87.6% | 51% | 39.1% | 83.5% | 53.2% | –
5 | C=C1CC[C@@H]2C(C)(C)[C@H](O)CC[C@@]2(C)[C@@H]1COc1ccc2ccc(=O)oc2c1 | 85.5% | 6.64% (active) | 17% | 109% | 50.8% | 104% | 60.7% | 46.8% | 69.8% | 5.04% (active) | 5.68% (active) | 64.4% | 89.5% | 53.9% | – | 95.4% | 28.2% | 7.88% (active)
6 | COCCn1cc(-c2nc(-c3c[nH]c4ncccc34)cs2)c2ccccc21 | 18.4% | 43.3% | 81% | 43.7% | 15.2% | 54.8% | 36% | 13.6% | 47.4% | 69.1% | 43.2% | 7.74% (active) | 68.6% | 9.03% (active) | 66.5% | 34.4% | 16.4% | –
7 | COC(=O)c1c2c(c[n+]([O-])c1C)C(=O)C=C(NCc1ccccc1)C2=O | -10.3% (active) | -22.6% (active) | -60.4% (active) | -90% (active) | -98.8% (active) | -87.6% (active) | -66.9% (active) | -68.7% (active) | -15.5% (active) | -12.1% (active) | -87.3% (active) | -86.5% (active) | -78.9% (active) | -57.3% (active) | – | -89.5% (active) | -83.2% (active) | -47.7% (active)
8 | CCOC(=O)CNC1=C(Cl)C(=O)N(Cc2ccc(Cl)cc2)C1=O | 105% | 96.6% | 100% | 96.2% | 101% | 99.6% | 97.9% | 105% | 101% | 104% | 109% | 105% | 99.8% | 99.7% | 102% | 103% | 110% | –
9 | CN(C)c1ccc(/C=C2\C=C(c3nc4ccccc4s3)OC2=O)cc1 | 96.7% | 72% | 100% | 96.9% | 81.7% | 86.8% | 89.7% | 102% | 92.2% | 98.8% | 110% | 100% | 94.7% | 70.8% | – | 97.8% | 93.7% | 78%
10 | O=C1NC(=O)C(c2coc3cc(Br)ccc23)=C1c1c[nH]c2ccccc12 | 19.9% | 44.2% | 51.6% | 87.3% | 77.5% | 55.6% | 52.2% | 20.1% | 43.3% | 34% | 67.9% | -7.93% (active) | 35.4% | 30.4% | 27.3% | 108% | 31.7% | –
11 | c1ccc(Nc2nc3c(s2)CCc2c[nH]cc2-3)nc1 | 75.8% | 89% | 90.7% | 108% | 78% | 83.7% | 86.2% | 74.1% | 96% | 92.7% | 95.4% | 110% | 102% | 65.1% | 72.2% | 103% | 92.3% | –
12 | COc1cccc(-c2cn3nc(-c4cn(C)c5ccccc45)sc3n2)c1 | 24.9% | 97% | 101% | 91.4% | 93.6% | 93.6% | 92.8% | 99.2% | 85.7% | 94.3% | 102% | 36.5% | 89.7% | 79.5% | 91.7% | 93.5% | 72.6% | –
13 | CCN1CCN(CCNc2nccc(-c3c(-c4ccc(F)c(O)c4)nc4occn34)n2)S1(=O)=O | 29.5% | -22.7% (active) | 11.7% | 102% | 19.8% | 54% | 44.2% | 39.4% | 42.6% | 12.3% | 21.2% | 10.1% | 44.1% | 17.7% | – | 57.3% | 13.7% | -1.77% (active)
14 | COc1ccc2c(c1)C(C)Cc1c(ncnc1-n1cnc3cc(C)ccc31)N2C (stereo not given) | -0.883% (active) | 11.9% | 9.01% (active) | 78.1% | 58.2% | 19.8% | 27.5% | 6.09% (active) | 36.2% | 6.69% (active) | -3.64% (active) | -17.5% (active) | 25% | 16.1% | – | 10.7% | 12.2% | 44.6%
15 | C[C@@H]1NC(=O)[C@H](Cc2ccccc2)N(Cc2cccnc2)C1=O | 96.9% | 105% | 102% | 96.7% | 102% | 99.2% | 107% | 110% | 94.3% | 104% | 73.2% | 104% | 97.2% | 91.5% | – | – | 103% | 94.6%
16 | O=C(O)CCCCCCCCCCN1C(=O)/C(=C2/C(=O)N(CC(=O)O)c3ccc(Br)cc32)SC1=S | 57.6% | 79.3% | 65.9% | 106% | 95% | 96.6% | 74.3% | 87.9% | 85% | 96.7% | 105% | 102% | 106% | 82.9% | – | 115% | 40.2% | 77.9%
17 | COc1ccc(C/C(C)=C(\c2ccc(O)cc2)c2ccc(OCCN3CCCCC3)cc2)cc1 | 22.1% | 71.9% | 90.7% | 83.2% | 87.1% | 105% | 80.6% | 88.9% | 86.8% | 90.5% | 88.3% | 82.1% | 91.6% | 35.2% | 46.5% | 80.8% | 91.1% | –
18 | Cc1nc2sc(C(=O)Nc3cccc(Cl)c3C)c(N)c2cc1C(=O)/C=C/c1ccccc1 | 14.2% | -37.2% (active) | -12.5% (active) | 8.98% (active) | 35.5% | 28.8% | -11.8% (active) | -76.6% (active) | 6.35% (active) | -4.7% (active) | -35.7% (active) | -26.3% (active) | -21.8% (active) | 3% (active) | – | -83.2% (active) | -16.7% (active) | 21.2%
